This is part of a sample that, as a whole, favours compounds with a hit. Of some 83,000 tested, about 20% had one in any assay.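 Growth was measured after 48 h exposure to one concentration of compound in 96-well plates. Values under 10 count as active.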 Values without a mark were called inactive. Calls of active or inactive are those of the source.

This assay relates to HL-60(TB) leukemia. As to the kind of experiment: NCI-60 one-dose screen, 48 h (100 = growth as untreated, 0 = no growth, -100 = all killed). The note with it: 10 µM unless noted.
Turning to `c1cc(OCCCCCOc2cccc(-c3nc4ccccc4[nH]3)c2)cc(-c2nc3ccccc3[nH]2)c1`, the growth was -32.2% (active).

As for `O=C(Nc1ccc(F)c(Cl)c1)c1n[nH]c(=O)c2ccccc12`, the growth is 86.2%.

Regarding `CCOC(=O)c1cnn2c3ccccc3n(S(=O)(=O)c3ccc(OC)cc3)c12`, the growth is 4.77% (active).

Turning to `CCCCC(=O)Nc1ncc(Cc2ccccc2Cl)s1`, the growth was -7.94% (active).

With `CCCCCCCCCC(C)NC(=O)CCl` (stereo not drawn), the growth is 92.3%.

As to `COc1ccc2c(c1)N(CCO)C1=C(C(=O)OC1)C2c1ccc(OC)c(OC)c1` (stereo not drawn), the growth was -2.68% (active).

For `COc1ccc(-c2nnc3n(C)c(=O)c4ccccc4n23)cc1O`, the growth was -22% (active).

`O=[N+]([O-])c1cc(S(=O)(=O)OCC2CO2)ccc1Cl` (stereo not drawn): the growth was 80.2%.

With `CC(=O)O[C@@]12CO[C@@H]1C[C@H](O)[C@@]1(C)C(=O)[C@H](O)C3=C(C)[C@@H](OC(=O)[C@H](O)[C@@H](NC(=O)OC(C)(C)C)c4ccccc4)C[C@@](O)([C@@H](OC(=O)c4ccccc4)C12)C3(C)C` (stereo partly drawn), the growth was -12.9% (active).

As to `COc1cc(OCc2cccc(-c3ccccc3)c2C)cc(OC)c1CN1CCCCC1C(=O)NCCOCCOCCN` (stereo not drawn), the growth is -42.4% (active).

Regarding `Clc1ccc(-c2nc(NCCc3ccccc3)nc3c(NCCc4ccccc4)cnn23)cc1`, the growth was 88.8%.

For `COc1ccc(CN2CCC(N3CCCC3=O)c3cc(Cl)ccc32)cc1` (stereo not drawn), the growth was 80.2%.

With `C=C(C)[C@@H]1CC[C@]2(C(=O)N[C@@H](Cc3ccccc3)C(=O)OC)CC[C@]3(C)[C@H](CC[C@@H]4[C@@]5(C)CCC(=O)C(C)(C)[C@@H]5CC[C@]43C)[C@@H]12`, the growth was 56%.

The values above are taken from PubChem BioAssay (NCI).
